# Source: PubChem BioAssay (NCI)
# This is part of a sample that, as a whole, favours compounds with a hit. Of some 83,000 tested, about 20% had one in any assay.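 A percent growth of 40 corresponds to 60% growth inhibition; 0 means no net growth; -100 means all cells died. Active threshold: below 10.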 A number with no mark means an inactive call. Activity calls are given as the source filed them.
# Columns and labels:
# Test in all cases: NCI-60 one-dose screen, 48 h (100 = growth as untreated, 0 = no growth, -100 = all killed)
# Details in all cases: 10 µM unless noted
# NCI-H23 lung = test system: NCI-H23 lung
# NCI-H226 lung = test system: NCI-H226 lung
# NCI-H322M lung = test system: NCI-H322M lung
# HOP-62 NSCLC = test system: HOP-62 NSCLC
# NCI-H460 lung = test system: NCI-H460 lung
# HOP-92 NSCLC = test system: HOP-92 NSCLC
# NCI-H522 lung = test system: NCI-H522 lung
# A549/ATCC NSCLC = test system: A549/ATCC NSCLC
# 786-0 renal = test system: 786-0 renal
# COLO 205 colon = test system: COLO 205 colon
SMILES,growth (NCI-H23 lung),growth (NCI-H226 lung),growth (NCI-H322M lung),growth (HOP-62 NSCLC),growth (NCI-H460 lung),growth (HOP-92 NSCLC),growth (NCI-H522 lung),growth (A549/ATCC NSCLC),growth (786-0 renal),growth (COLO 205 colon)
COc1ccc2c(CCCCC(c3ccccc3)c3ccccc3)c3[n+](cc2c1OC)CCc1cc2c(cc1-3)OCO2,-66.5% (active),-55% (active),11.1%,-42.7% (active),-83% (active),-72.7% (active),-57.5% (active),-22.5% (active),-75.8% (active),-77.3% (active)
CCOC(=O)Sc1ncnc2nc[nH]c12,64.8%,37.4%,40.4%,17.2%,71.8%,12.2%,-18.8% (active),104%,18%,103%
[2H]C1([2H])[C@H](C)O[C@H](C)C([2H])([2H])N1c1ccc(NC(=O)c2cccc(-c3ccc(OC(F)(F)F)cc3)c2C)cn1,58.5%,58.7%,83.4%,77.7%,85.1%,8.86% (active),44.7%,68.9%,74.1%,81.6%
Cc1cc(NCC(=O)Nc2ccc(-c3nc4ccccc4s3)cc2)no1,82.8%,91%,102%,111%,103%,100%,82.1%,92.3%,102%,108%
CC(C)[C@@H]1CC[C@]2(CO2)[C@@H]2C(=O)OCC(C(=O)O)=C[C@H]21,-18.4% (active),25.5%,8.82% (active),5.26% (active),7.86% (active),-11.9% (active),-45.8% (active),15.5%,11.6%,1.78% (active)
CN1CCN(Cc2ccc(NC(=O)c3[nH]ncc3Nc3ncnc4sc5c(c34)CCCC5)cc2)CC1,-63.7% (active),-51.9% (active),-50.8% (active),-72% (active),-62.2% (active),-21.1% (active),-76.1% (active),-58.2% (active),-92.2% (active),-93% (active)
C=C1C(=O)O[C@H]2[C@H]1CC/C(CNC(=O)c1cc3cc(OC)ccc3[nH]1)=C\CC[C@@]1(C)O[C@@H]21,-54.8% (active),-40.5% (active),65.4%,46.9%,19.3%,-67.3% (active),-67.5% (active),18.5%,-67.2% (active),-73.6% (active)
COc1cnc2c(c1)C(=O)c1c-2n(CCCN2CCOCC2)c(=O)c2cc(Cl)ccc12,20.6%,20.6%,31.3%,4.59% (active),3.15% (active),70.4%,24.3%,34.9%,-0.608% (active),9.49% (active)
CCC1(/C=N/NC(N)=S)NC(=O)NC1=O (stereo not given),99.2%,96.6%,106%,78.8%,109%,95.5%,83.2%,62.5%,105%,111%
CC(C)c1ccc(/C=N/Nc2nc3ccccc3s2)cc1,80.4%,81.7%,96%,87.8%,95.2%,82.5%,85%,85.8%,108%,88.5%
COc1ccc(-c2nocc2-c2cc(OC)c(OC)c(OC)c2)cc1,19.2%,58.8%,44.6%,29.6%,8.8% (active),76%,-5.37% (active),25.4%,43.9%,-12.4% (active)
COc1ccc(COc2cc3oc(=O)c4cc(C(C)O)ccc4c3cc2OC)cc1 (stereo not given),70.8%,55.4%,83.8%,36.9%,58.4%,55.2%,35.1%,48.6%,62.4%,49.3%
ClCc1ccc(-c2ccc(Cn3cnc4nc(Cl)nc(Cl)c43)cc2)cc1,23.6%,29.1%,56.8%,8.06% (active),14.3%,25.8%,-25.2% (active),-6.5% (active),-14% (active),-14.1% (active)
C=CC[n+]1c(/C=C/C=C2\N(C)c3ccccc3C2(C)C)sc2ccc(OC)cc21,11.6%,10.8%,26.2%,14.4%,7.84% (active),-4.42% (active),3.52% (active),16.6%,26.8%,-37.4% (active)
Cc1c(N)ccc(-c2ccc(N)c(C)c2S(=O)(=O)O)c1S(=O)(=O)O,98%,111%,108%,107%,112%,86.1%,101%,117%,106%,111%
COC(=O)[C@@H](NC(=O)[C@@H](OC)[C@@H]1Cc2cc3cc(OC4CC(OC5CC(O)C(O)C(C)O5)C(O)C(C)O4)c(C)c(O)c3c(O)c2C(=O)[C@H]1OC1CC(OC2CC(OC3CC(C)(O)C(O)C(C)O3)C(O)C(C)O2)C(O)C(C)O1)C(C)C (stereo not given in full),-6.89% (active),-23.4% (active),24.8%,6.44% (active),-6.19% (active),-18.9% (active),-20% (active),7.37% (active),-21.2% (active),13.8%
CS(=O)(=O)CCNCc1ccc(-c2ccc3ncnc(Nc4ccc(OCc5cccc(F)c5)c(Cl)c4)c3c2)o1,25.9%,54.7%,13.8%,19.2%,-58% (active),-1.7% (active),-44.5% (active),-39.4% (active),-63.7% (active),-27.2% (active)
COc1ccc2nc3cc(Cl)ccc3c(Nc3ccc(N(C)C)cc3)c2c1,91.9%,83.5%,109%,89.9%,70.6%,76.3%,86.6%,69.3%,96.9%,84.6%
CCN(CC)Cc1cc(Nc2cc(C(F)(F)F)c(C#N)c3nc4ccccc4n23)ccc1O,17.2%,16.5%,16.3%,14%,6.25% (active),-30.2% (active),-55.3% (active),6.97% (active),11.9%,-31.4% (active)
O=C(NC[C@H](O)CO)c1ccncc1Nc1ccc(I)cc1F,15.9%,50.2%,19.8%,23.7%,53.2%,-25.4% (active),51.6%,32.2%,70.2%,-8.7% (active)
COC(=O)[C@]12CC[C@@H](C)[C@H](C)[C@@H]1C1=CC[C@@H]3[C@@]4(C)C(C#N)=CC(C)=C4CC[C@@]3(C)[C@]1(C)CC2,78.2%,82.7%,108%,113%,89.3%,91.7%,78.1%,92.2%,93%,86.1%
CC(C)(C)OC(=O)N1CCC(O)[C@@H](O[Si](c2ccccc2)(c2ccccc2)C(C)(C)C)[C@H]1/C=C/c1ccccc1 (stereo not given in full),34.4%,47.9%,83.5%,67.4%,36.1%,36%,30.1%,41.9%,52.2%,49%
C[C@@H]1COCCN1c1cc(C2([S@](C)(=N)=O)CC2)nc(-c2ccnc3[nH]ccc23)n1,-1.16% (active),39.5%,3.93% (active),8.86% (active),9.37% (active),23%,30.9%,8.97% (active),2.08% (active),42.3%
CNC(=O)c1c(C)oc2cc(Oc3ncnc4cc(OC)c(OC)cc34)ccc12,93.8%,59.4%,93.9%,82.9%,106%,81.1%,89.5%,81.1%,102%,108%
Nc1ccc(S(=O)(=O)O)c2cc(S(=O)(=O)O)cc(O)c12,110%,105%,117%,107%,108%,124%,103%,104%,101%,105%
Cc1cnc(NC(=O)Nc2cc(Br)c(C)cc2OC[C@@H]2CNCCO2)cn1,15%,51.2%,34.3%,12.5%,4.27% (active),35%,-16.4% (active),17.5%,2.83% (active),3.34% (active)
